In the supplement of paper PMC10849652:
Of roughly 8,800 targets only a part is listed; those with a hit were picked by preference. About 0.5% of all pairs of compound and target were hits.

These targets were tested with COc1cc2nc(-c3cc(F)ccc3O)nc(N[C@@H]3CNC[C@H]3C(C)(C)O)c2cc1OC (assay: log2 fold change, soluble protein after heating vs DMSO (PISA); higher = thermal stabilisation; K562 lysate, 10 uM; active = over 0.2 and 3.5 SD of the protein, either way, in both replicates (recomputed)).
Procedure, shortened: (§1)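 Dounce homogenisation of K562 pellets in PBS pH 7.4 with 1 mM MgCl2 produced a crude extract, used at 1 mg/mL protein. Exposure to 10 μM compound lasted 30 min, and aliquots were then heated for 3 min across 48°C-58°C, pooled and brought to 0.5% NP-40 at 4°C. The supernatant after 21,000xg for 90 min was quantified by TMTpro 16plex LC-MS/MS with channel sums equalised. Duplicate values are given as log-two fold change in thermal stability relative to solvent controls.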

Sequence of UniProt Q9UL54 (Q9UL54 whole entry, looked up): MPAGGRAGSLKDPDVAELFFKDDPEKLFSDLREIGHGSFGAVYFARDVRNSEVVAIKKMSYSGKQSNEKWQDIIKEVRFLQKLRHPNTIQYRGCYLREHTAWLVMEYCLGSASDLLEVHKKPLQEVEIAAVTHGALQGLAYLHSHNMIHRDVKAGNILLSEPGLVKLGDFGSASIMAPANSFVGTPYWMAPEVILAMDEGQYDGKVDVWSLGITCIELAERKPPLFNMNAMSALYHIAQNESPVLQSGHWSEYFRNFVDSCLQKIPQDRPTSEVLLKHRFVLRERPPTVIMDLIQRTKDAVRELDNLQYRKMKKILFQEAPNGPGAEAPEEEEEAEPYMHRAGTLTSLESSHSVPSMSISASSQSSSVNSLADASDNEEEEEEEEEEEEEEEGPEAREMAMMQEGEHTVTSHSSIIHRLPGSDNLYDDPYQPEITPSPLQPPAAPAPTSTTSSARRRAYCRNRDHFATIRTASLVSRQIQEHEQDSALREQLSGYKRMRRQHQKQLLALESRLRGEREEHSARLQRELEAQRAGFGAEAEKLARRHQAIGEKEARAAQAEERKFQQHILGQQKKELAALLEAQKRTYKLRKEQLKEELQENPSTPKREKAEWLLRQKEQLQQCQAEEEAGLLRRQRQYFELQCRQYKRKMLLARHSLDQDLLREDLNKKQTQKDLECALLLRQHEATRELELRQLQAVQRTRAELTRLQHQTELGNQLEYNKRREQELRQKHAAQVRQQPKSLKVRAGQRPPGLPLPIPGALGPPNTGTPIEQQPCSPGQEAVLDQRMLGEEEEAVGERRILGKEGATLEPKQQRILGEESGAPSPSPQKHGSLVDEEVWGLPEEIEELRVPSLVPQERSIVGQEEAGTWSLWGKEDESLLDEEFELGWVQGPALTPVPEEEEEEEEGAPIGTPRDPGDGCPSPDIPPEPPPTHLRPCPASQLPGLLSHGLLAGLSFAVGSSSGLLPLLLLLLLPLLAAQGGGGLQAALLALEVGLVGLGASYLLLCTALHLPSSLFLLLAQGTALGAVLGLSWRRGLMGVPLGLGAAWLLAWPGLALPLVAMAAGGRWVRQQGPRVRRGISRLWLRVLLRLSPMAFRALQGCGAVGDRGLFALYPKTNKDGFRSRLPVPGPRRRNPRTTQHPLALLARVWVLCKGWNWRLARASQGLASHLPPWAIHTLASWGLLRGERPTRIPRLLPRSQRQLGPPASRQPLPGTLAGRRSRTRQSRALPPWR
Sequence of UniProt P51532 (P51532 whole entry, looked up): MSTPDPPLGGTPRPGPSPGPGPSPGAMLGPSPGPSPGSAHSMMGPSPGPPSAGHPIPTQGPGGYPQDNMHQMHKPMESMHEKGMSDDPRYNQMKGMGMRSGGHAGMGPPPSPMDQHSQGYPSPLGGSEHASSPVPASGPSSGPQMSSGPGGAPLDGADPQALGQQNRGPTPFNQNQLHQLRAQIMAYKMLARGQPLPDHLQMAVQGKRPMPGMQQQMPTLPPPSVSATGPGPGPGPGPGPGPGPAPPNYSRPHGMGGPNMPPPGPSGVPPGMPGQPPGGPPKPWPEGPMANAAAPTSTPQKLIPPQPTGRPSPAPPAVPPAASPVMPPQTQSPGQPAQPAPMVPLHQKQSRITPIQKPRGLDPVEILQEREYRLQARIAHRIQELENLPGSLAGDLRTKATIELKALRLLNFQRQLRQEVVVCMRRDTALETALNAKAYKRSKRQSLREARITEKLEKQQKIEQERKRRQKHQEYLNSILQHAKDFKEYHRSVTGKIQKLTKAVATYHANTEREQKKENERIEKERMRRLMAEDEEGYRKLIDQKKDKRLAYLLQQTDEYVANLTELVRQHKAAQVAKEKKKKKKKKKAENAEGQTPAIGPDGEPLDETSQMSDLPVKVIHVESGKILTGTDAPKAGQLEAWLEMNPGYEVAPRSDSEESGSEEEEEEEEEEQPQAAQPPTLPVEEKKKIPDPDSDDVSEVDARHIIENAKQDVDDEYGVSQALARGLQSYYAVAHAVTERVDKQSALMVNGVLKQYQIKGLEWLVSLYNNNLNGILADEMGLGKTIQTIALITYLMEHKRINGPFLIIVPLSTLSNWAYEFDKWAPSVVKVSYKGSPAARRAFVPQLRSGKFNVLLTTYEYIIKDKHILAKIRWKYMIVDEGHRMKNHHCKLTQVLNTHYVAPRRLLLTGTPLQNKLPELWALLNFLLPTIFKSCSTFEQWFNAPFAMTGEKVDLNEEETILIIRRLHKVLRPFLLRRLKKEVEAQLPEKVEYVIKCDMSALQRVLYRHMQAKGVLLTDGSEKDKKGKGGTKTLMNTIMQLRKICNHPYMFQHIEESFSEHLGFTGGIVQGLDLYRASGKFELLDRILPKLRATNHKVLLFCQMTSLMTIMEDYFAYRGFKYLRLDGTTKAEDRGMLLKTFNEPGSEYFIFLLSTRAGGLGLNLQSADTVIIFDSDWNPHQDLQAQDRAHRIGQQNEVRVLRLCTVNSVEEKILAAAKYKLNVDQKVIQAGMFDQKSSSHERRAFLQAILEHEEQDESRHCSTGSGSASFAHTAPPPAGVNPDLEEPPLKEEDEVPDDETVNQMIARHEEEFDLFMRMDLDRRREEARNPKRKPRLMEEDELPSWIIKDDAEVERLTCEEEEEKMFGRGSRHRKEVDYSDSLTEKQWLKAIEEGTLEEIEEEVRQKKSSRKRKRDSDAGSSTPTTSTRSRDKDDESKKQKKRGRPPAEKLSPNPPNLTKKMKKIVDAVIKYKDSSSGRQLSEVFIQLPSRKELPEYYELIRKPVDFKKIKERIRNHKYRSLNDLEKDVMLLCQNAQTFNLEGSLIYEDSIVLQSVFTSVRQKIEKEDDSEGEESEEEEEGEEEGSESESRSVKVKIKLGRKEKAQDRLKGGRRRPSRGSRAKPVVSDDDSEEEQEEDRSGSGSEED
Sequence of UniProt Q9NZ72 (Q9NZ72 whole entry, looked up): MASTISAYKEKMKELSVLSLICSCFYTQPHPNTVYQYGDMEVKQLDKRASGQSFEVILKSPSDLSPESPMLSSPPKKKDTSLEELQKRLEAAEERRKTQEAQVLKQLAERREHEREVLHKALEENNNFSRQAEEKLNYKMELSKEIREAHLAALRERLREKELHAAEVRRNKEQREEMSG
Sequence of UniProt Q9H7B4 (Q9H7B4 whole entry, looked up): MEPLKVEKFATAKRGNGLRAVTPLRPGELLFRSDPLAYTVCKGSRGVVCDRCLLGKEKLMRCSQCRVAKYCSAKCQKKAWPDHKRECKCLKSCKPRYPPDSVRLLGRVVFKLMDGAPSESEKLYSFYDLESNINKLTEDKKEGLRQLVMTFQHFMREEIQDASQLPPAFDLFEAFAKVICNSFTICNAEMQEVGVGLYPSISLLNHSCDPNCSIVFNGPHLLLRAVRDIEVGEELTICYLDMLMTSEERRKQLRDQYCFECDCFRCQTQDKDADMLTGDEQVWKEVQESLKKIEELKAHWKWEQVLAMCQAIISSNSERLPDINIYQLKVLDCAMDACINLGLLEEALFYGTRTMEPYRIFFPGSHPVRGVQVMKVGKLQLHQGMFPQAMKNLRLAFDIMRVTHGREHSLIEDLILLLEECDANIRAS
Sequence of UniProt Q8NDV3 (Q8NDV3 whole entry, looked up): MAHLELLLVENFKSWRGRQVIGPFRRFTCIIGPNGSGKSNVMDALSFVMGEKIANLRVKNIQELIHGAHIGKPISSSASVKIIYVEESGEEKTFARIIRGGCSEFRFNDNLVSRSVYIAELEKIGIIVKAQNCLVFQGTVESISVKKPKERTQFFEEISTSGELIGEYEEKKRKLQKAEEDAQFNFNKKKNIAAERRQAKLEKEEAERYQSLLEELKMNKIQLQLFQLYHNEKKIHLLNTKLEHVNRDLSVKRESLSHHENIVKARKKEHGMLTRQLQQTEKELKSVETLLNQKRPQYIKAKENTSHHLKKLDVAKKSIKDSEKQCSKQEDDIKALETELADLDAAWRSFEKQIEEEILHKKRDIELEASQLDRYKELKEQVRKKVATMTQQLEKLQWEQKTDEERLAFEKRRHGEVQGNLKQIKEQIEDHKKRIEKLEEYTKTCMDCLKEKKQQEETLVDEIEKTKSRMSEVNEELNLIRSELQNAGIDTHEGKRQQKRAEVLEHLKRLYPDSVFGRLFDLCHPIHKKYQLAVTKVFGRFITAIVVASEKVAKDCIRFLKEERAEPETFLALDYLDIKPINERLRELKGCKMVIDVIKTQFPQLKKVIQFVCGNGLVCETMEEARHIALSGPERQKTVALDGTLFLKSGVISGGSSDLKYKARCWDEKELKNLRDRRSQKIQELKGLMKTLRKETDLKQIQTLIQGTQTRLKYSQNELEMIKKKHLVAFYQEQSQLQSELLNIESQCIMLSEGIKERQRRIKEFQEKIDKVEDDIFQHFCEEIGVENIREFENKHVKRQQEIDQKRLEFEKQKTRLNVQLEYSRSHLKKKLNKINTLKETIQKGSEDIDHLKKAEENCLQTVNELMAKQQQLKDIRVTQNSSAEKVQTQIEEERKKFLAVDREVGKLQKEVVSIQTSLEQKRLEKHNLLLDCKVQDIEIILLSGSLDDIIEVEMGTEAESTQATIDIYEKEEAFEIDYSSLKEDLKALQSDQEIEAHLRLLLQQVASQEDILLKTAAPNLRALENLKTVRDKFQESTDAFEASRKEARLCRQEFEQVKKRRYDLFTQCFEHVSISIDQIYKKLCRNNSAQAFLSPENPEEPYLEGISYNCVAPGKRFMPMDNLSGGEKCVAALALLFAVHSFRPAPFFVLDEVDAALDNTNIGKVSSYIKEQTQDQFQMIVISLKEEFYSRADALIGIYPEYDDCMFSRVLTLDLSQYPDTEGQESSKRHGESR
Sequence of UniProt B2RUZ4 (B2RUZ4 whole entry, looked up): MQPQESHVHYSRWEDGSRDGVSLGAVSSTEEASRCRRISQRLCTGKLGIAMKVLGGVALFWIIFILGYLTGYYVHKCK
Sequence of UniProt Q15527 (Q15527 whole entry, looked up): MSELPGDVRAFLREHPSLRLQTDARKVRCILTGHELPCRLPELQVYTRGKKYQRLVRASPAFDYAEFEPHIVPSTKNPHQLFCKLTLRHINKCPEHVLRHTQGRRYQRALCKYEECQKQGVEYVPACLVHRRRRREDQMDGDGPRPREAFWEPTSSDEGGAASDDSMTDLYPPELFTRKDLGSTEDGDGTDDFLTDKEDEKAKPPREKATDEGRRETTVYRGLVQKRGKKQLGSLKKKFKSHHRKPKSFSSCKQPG

log2 fold change, inactive:
SMARCA4 isoform 4 (UniProt P51532) -0.038
TAF1B (UniProt Q53T94) -0.047
SNRPD2 (UniProt K7EJB5) 0.025
STK3 isoform 2 (UniProt Q13188) 0.269
SMPD2 (UniProt O60906) -0.074
SLC41A1 (UniProt Q8IVJ1) 0.014
SLC22A18 (UniProt Q96BI1) -0.077
SLC12A6 isoform 2 (UniProt Q9UHW9) -0.106
SZT2 (UniProt Q5T011) -0.031
SPAG1 (UniProt Q07617) -0.03
SURF2 (UniProt Q15527) 0.011
SMIM1 (UniProt B2RUZ4) 0.022
SMYD3 (UniProt Q9H7B4) 0
TAOK2 (UniProt Q9UL54) 0.02
SHB (UniProt Q15464) 0.034
STMN3 (UniProt Q9NZ72) -0.012
SPA17 (UniProt Q15506) -0.038
SIX5 (UniProt Q8N196) 0.008
SMC1B isoform 3 (UniProt Q8NDV3) -0.03
TAF11 (UniProt Q15544) 0.048
SRC isoform 2 (UniProt P12931) 0

These targets were tested with COc1cc2ncnc(Nc3ccc(F)c(Cl)c3)c2cc1OCCCN1CCOCC1 [gefitinib] in the same assay as above.
Procedure, shortened: as §1

log2 fold change, inactive:
SMARCA4 isoform 4 (UniProt P51532) -0.116
TAF1B (UniProt Q53T94) 0.016
SNRPD2 (UniProt K7EJB5) 0.107
STK3 isoform 2 (UniProt Q13188) 0.002
SLCO4A1 (UniProt Q96BD0) -0.001
SLC41A1 (UniProt Q8IVJ1) 0.153
SIN3B (UniProt O75182) 0.793
TAOK2 isoform 2 (UniProt Q9UL54) -0.202
SZT2 (UniProt Q5T011) 0.094
SURF2 (UniProt Q15527) -0.041
SMIM1 (UniProt B2RUZ4) -0.279
SMYD3 (UniProt Q9H7B4) 0.034
STK17B (UniProt O94768) 0.094
TAOK2 (UniProt Q9UL54) -0.009
STMN3 (UniProt Q9NZ72) -0.041
SIX5 (UniProt Q8N196) 0.13
SMC1B isoform 3 (UniProt Q8NDV3) 0.044
SNAPC2 (UniProt Q13487) -0.044
TAF11 (UniProt Q15544) 0.064
STAU1 isoform 3 (UniProt O95793) 0.03
SNIP1 (UniProt Q8TAD8) -0.015
STK38L (UniProt Q9Y2H1) -0.049
STK17A (UniProt Q9UEE5) -0.141
